Experimental data as given in the supplement of paper PMC8877412.
Structures can show the parent of a compound that is named as a salt. ± gives the uncertainty stated by the source.

Tested on: NCC-PMP1-C1
Test: cell viability relative to DMSO control; higher = less growth inhibition
Details: 10 µM; 72 h
Method: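 NCC-PMP1-C1 pseudomyxoma peritonei cells were seeded in 384-well plates coated with Matrigel and MEF (1e4 cells). Viability was read after 72 h by CCK-8 and expressed as % of the DMSO control, mean ± SD of duplicates.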

| Compound | cell viability [%] |
| --- | --- |
| C=CC[C@@H]1/C=C(\C)C[C@H](C)C[C@H](OC)[C@H]2O[C@@](O)(C(=O)C(=O)N3CCCC[C@H]3C(=O)O[C@H](/C(C)=C/[C@@H]3CC[C@@H](O)[C@H](OC)C3)[C@H](C)[C@@H](O)CC1=O)[C@H](C)C[C@@H]2OC [Tacrolimus (FK506)] | 2.67 ± 1 |
| COc1cc2c(Oc3ccc4[nH]c(C)cc4c3F)ncnc2cc1OCCCN1CCCC1 [Cediranib (AZD2171)] | 22.4 ± 14 |
| C/C=C1\NC(=O)[C@H]2CSSCC/C=C/[C@H](CC(=O)N[C@H](C(C)C)C(=O)N2)OC(=O)[C@H](C(C)C)NC1=O [Romidepsin (FK228, Depsipeptide)] | 22.2 ± 22 |
| Cc1ccc(-c2cc(C(F)(F)F)nn2-c2ccc(S(N)(=O)=O)cc2)cc1 [Celecoxib] | 99.99 ± 0.53 |
| C[C@]12CC[C@@H]3c4ccc(O)cc4C[C@@H](CCCCCCCCC[S+]([O-])CCCC(F)(F)C(F)(F)F)[C@H]3[C@@H]1CC[C@@H]2O (stereo not given in full) [Fulvestrant] | -7.846 ± 0.067 |
| CCN(CC)CCNC(=O)c1c(C)[nH]c(/C=C2\C(=O)Nc3ccc(F)cc32)c1C [Sunitinib] | 35.5 ± 3.6 |
| C=CC(=O)N1CCC(Oc2cc3c(Nc4ccc(Cl)c(Cl)c4F)ncnc3cc2OC)CC1 [Poziotinib (HM781-36B)] | 76.9 ± 8.5 |
| COc1cc2ncnc(Nc3ccc(F)c(Cl)c3)c2cc1OCCCN1CCOCC1 [Gefitinib(ZD1839)] | 85.16 ± 0.73 |
| CCCCCCNC(=O)n1cc(F)c(=O)[nH]c1=O [Carmofur] | 96.6 ± 12 |
| O=c1c(-c2ccc(O)cc2)coc2cc(O)cc(O)c12 [Genistein] | 100 ± 2.1 |
| CC(=O)OCC(=O)[C@@]1(O)CC[C@H]2[C@@H]3CCC4=CC(=O)CC[C@]4(C)[C@H]3C(=O)C[C@@]21C [Cortisone acetate] | 114 ± 4.4 |
| O=C1NC(=O)[C@@H](c2cn3c4c(cccc24)CCC3)[C@@H]1c1c[nH]c2ccccc12 [Tivantinib (ARQ 197)] | 79.8 ± 7.7 |
| Fc1ccc(C(c2ccc(F)cc2)N2CCN(C/C=C/c3ccccc3)CC2)cc1 [Flunarizine 2HCl] | 99.6 ± 22 |
| Cc1cc(Nc2ncc(Cl)c(Nc3ccccc3S(=O)(=O)C(C)C)n2)c(OC(C)C)cc1C1CCNCC1 [Ceritinib (LDK378)] | -3.34 ± 0.36 |
| COc1ccc(/C=C/C(=O)Nc2ccccc2C(=O)O)cc1OC [Tranilast] | 111 ± 20 |
| CN(C)c1nc(N(C)C)nc(N(C)C)n1 [Altretamine] | 113 ± 7.4 |
| CC/C(=C(/CC)c1ccc(O)cc1)c1ccc(O)cc1 [Diethylstilbestrol] | 121.2 ± 0.53 |
| Nc1nc2[nH]cnc2c(=S)[nH]1 [Thioguanine] | 88.9 ± 9.4 |
| CN1c2cc(O)c(N=NC(N)=O)cc2CC1S(=O)(=O)O (stereo not given) [Carbazochrome sodium sulfonate (AC-17)] | 90.4 ± 9.1 |
| COc1cccc2c1C(=O)c1c(O)c3c(c(O)c1C2=O)C[C@@](O)(C(C)=O)C[C@@H]3O[C@H]1C[C@H](N)[C@H](O)[C@H](C)O1 [Daunorubicin HCl] | -1.33 ± 0.2 |

| Compound | cell viability [%] |
| --- | --- |
| COc1cc2/c(=N/c3ccc(Br)cc3F)nc[nH]c2cc1OCC1CCN(C)CC1 [Vandetanib (ZD6474)] | 54.7 ± 4.9 |
| COc1cc2c(cc1O)CC[C@@H]1[C@@H]2CC[C@]2(C)[C@@H](O)CC[C@@H]12 [2-Methoxyestradiol (2-MeOE2)] | 98 ± 4 |
| COc1cc(OC)cc(N(CCNC(C)C)c2ccc3ncc(-c4cnn(C)c4)nc3c2)c1 [Erdafitinib] | 59.1 ± 2.4 |
| COc1cc2ncnc(Nc3ccc(F)c(Cl)c3)c2cc1NC(=O)/C=C/CN1CCCCC1 | 68.1 ± 1.6 |
| C=C1C[C@@H]2CC[C@@]34C[C@H]5O[C@H]6[C@@H](O3)[C@H]3O[C@H](CC[C@@H]3O[C@H]6[C@H]5O4)CC(=O)C[C@@H]3[C@@H](OC)[C@@H](C[C@H](O)CN)O[C@H]3C[C@H]3O[C@@H](CC[C@@H]1O2)C[C@@H](C)C3=C [Eribulin] | 53.95 ± 0.3 |
| CNC[C@H](O)c1ccc(O)c(O)c1 [Epinephrine Bitartrate] | 127 ± 6.3 |
| CC(C)c1nc(CN(C)C(=O)N[C@@H](CCN2CCOCC2)C(=O)N[C@H](CC[C@H](Cc2ccccc2)NC(=O)OCc2cncs2)Cc2ccccc2)cs1 [Cobicistat (GS-9350)] | 83.8 ± 3.1 |
| CC[C@H](Nc1ncnc2[nH]cnc12)c1nc2cccc(F)c2c(=O)n1-c1ccccc1 [CAL-101 (Idelalisib, GS-1101)] | 73.5 ± 9.8 |
| CS(=O)(=O)CCNCc1ccc(-c2ccc3ncnc(Nc4ccc(OCc5cccc(F)c5)c(Cl)c4)c3c2)o1 | 51.2 ± 7.9 |
| O=S(=O)(O)CCS [Mesna] | -9.24 |
| CO[C@@]12[C@H](COC(N)=O)C3=C(C(=O)C(C)=C(N)C3=O)N1C[C@@H]1N[C@@H]12 [Mitomycin C] | 60.3 ± 9.8 |
| CO[C@H]1O[C@@H]2O[C@@]3(C)CC[C@H]4[C@H](C)CC[C@@H]([C@H]1C)[C@@]24OO3 [Artemether] | 105 ± 6.2 |
| Nc1ncn([C@@H]2O[C@H](CO)[C@@H](O)[C@H]2O)c(=O)n1 [Azacitidine] | 83.3 ± 6.9 |
| COc1cccc2c1C(=O)c1c(O)c3c(c(O)c1C2=O)C[C@@](O)(C(=O)CO)C[C@@H]3O[C@H]1C[C@H](N)[C@@H](O)[C@H](C)O1 [Epirubicin HCl] | 3.6 ± 0.6 |
| C[C@@H]1CCN(C(=O)CC#N)C[C@@H]1N(C)c1ncnc2[nH]ccc12 | 77.2 ± 22 |
| COc1ccc2[nH]c([S@@+]([O-])Cc3ncc(C)c(OC)c3C)nc2c1 [Esomeprazole Sodium] | 108 ± 1.5 |
| Nc1nc2n[nH]nc2c(=O)[nH]1 [Azaguanine-8] | 55.8 ± 6.5 |
| FC(F)(F)c1ccc(/C=C/c2nc(COc3ccc(CCCCn4ccnn4)cc3)co2)cc1 [Mubritinib (TAK 165)] | 171 ± 3.5 |
| CC#CCn1c(N2CCC[C@@H](N)C2)nc2c1c(=O)n(Cc1nc(C)c3ccccc3n1)c(=O)n2C [Linagliptin] | 94.5 ± 11 |
| Cc1[nH]c(/C=C2\C(=O)Nc3ccccc32)c(C)c1CCC(=O)O [Orantinib (TSU-68, SU6668)] | 115 ± 2.1 |
